# This is a sample that favours compounds with a hit; in the whole collection about 2.4% have one here.
# POLI inh = qHTS for Inhibitors of Polymerase Iota. DNA polymerase iota (Homo sapiens), Q9UNA4. Pol iota fluorescent replication assay, 10 min. actives 1% (n = 390,000). AID 588590, 2011. Potency, µM (series often up to 115 µM), actives largely listed as inhibitors
#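 Fluorescent replication assay read twice, at 0 min and 10 min after adding 50 nM (final) substrate. Enzyme (10 nM) and compounds were first incubated 15 min at room temperature; enzyme-free buffer wells were negative controls.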
# Pol eta inh = qHTS for Inhibitors of Polymerase Eta | recombinant Pol eta, fluorescent DNA replication assay | AID 588591, 2011 | DNA polymerase eta (Homo sapiens), Q9Y253 | actives 1.2% (n = 390,000) | Potency, µM (highest dose often 114 µM), usual class: inhibitors
#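 Pol eta (10 nM) was preincubated with compounds for 15 min at room temperature, after which fluorescent replication substrate (50 nM final) was added to start the reaction. Fluorescence was read kinetically at 0 and 10 min.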
# L3MBTL1 inh = qHTS Assay for the Inhibitors of L3MBTL1; Potency, µM (doses to about 57.1 µM), most hits filed as inhibitors; AlphaScreen L3MBTL1–H3K9me1 peptide binding; Lethal(3)malignant brain tumor-like protein 1 (Homo sapiens), Q9Y468; actives 0.66% (n = 230,000); also: nearly all actives have a fitted effect of over 60% in size
# Target sequence (Q9Y468 whole entry, looked up): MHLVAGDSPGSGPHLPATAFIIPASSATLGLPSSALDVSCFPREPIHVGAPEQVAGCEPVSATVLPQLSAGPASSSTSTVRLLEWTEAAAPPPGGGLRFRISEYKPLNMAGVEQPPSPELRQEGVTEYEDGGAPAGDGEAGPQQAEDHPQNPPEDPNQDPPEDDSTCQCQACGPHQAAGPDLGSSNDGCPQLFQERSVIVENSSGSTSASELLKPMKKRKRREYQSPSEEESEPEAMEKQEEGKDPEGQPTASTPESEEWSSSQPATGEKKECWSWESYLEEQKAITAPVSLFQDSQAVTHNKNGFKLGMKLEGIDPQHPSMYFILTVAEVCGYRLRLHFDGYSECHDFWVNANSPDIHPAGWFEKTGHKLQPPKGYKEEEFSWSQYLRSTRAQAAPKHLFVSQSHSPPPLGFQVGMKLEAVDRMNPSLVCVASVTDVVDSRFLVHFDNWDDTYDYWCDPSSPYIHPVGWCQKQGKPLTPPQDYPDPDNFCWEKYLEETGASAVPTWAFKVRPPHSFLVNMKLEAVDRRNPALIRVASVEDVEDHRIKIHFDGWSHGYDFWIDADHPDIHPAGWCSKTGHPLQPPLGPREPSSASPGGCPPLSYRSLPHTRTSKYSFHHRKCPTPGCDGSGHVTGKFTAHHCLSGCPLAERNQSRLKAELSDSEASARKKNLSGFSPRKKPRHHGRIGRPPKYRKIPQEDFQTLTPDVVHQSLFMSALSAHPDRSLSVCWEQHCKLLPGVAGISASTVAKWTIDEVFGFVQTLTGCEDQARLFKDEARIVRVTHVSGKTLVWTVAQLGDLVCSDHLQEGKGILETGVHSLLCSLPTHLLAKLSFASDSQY
#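 AlphaScreen assay: L3MBTL1 (50 nM final) was preincubated 30 min at room temperature with biotinylated H3(1-15)K9me1 peptide (75 nM final), then 30 min with library compounds; streptavidin donor and nickel chelate acceptor beads (10 ug/mL final) added, 30 min dark.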
# POLB inh = qHTS Assay for Inhibitors of DNA Polymerase Beta. P06746. Pol beta primer extension/strand displacement, fluorescence kinetic. Potency, µM (highest dose often 114 µM), hits mostly inhibitors. actives 1.3% (n = 340,000). AID 485314, 2010
#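 Enzyme-only controls used 10 nM Pol beta; buffer lacking enzyme served as negative control. Compound preincubated 15 min, then 50 nM substrate added; 0 and 10 min reads at room temperature.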
# Pol kappa inh = qHTS for Inhibitors of Polymerase Kappa; AID 588579, 2011; Potency, µM (highest dose often 107 µM), most hits filed as inhibitors; actives 0.53% (n = 400,000); purified Pol kappa, fluorescent DNA synthesis assay, 10 min
#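 Kinetic fluorescence screen: compound preincubated 15 min RT with 10 nM enzyme; 50 nM substrate (final) initiates; reads at 0/10 min.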
# A number is an active result; . = inactive; ? = inconclusive; / = no result shown; ! = not confirmed by another sample; [ ] = remark or other dose. Calls follow the shape of the dose curve; as a rule, active = well fitted curve in the direction sought with a large enough effect; inconclusive = small, poorly fitted or top-dose-only effect, or another doubt; inactive = no such curve, though single readings can be large; an effect the other way counts as inactive or inconclusive.
SMILES,POLI inh,Pol eta inh,L3MBTL1 inh,POLB inh,Pol kappa inh
Cc1noc(C)c1-c1nc(N(C)Cc2ccco2)c2ccccc2n1,/,/,/,/,.
Cc1ccc(OCCOCCn2c(-c3ccc(Cl)cc3)nc3ccccc3c2=O)cc1,.,.,/,.,.
O=C(CNC(=O)C1CCCCC1)OCC(=O)c1ccccc1,.,/,/,/,.
O=C(COC(=O)c1cccc(F)c1)Nc1cccc(S(=O)(=O)N2CCCCC2)c1,/,.,/,/,/
COc1ccccc1C(=O)Nc1ccnn1C1CCN(Cc2cnc(N(C)C)s2)CC1,.,.,/,89.1µM,.
N#C/C(=C\c1ccc(Sc2ccc(Cl)cc2)o1)c1nc2ccccc2[nH]1,?,?,.,15.8µM,.
CCCC1([C@H](O)C/C=C/[C@H]2[C@H](O)CC(=O)[C@@H]2CCCCCCC(=O)OC)CCC1,/,/,/,/,.
COc1ccc(-c2nn(-c3ccccc3)cc2/C=N/NC(=O)c2ccc(Br)o2)cc1,.,.,35µM,.,.
CCCN(CCC)CC(O)CN(c1ccccc1)S(=O)(=O)c1ccc(C)cc1 (configuration not stated),.,.,/,.,.
COC(=O)CNC(=O)Nc1cc(C(=O)NCc2ccc(C)cc2)ccc1N1CCCC1,.,.,/,.,.
O=C(c1ccco1)[C@@H]1[C@@H]2C(=O)N(c3ccccc3)C(=O)[C@@H]2C2c3ccccc3C=CN21 (some centres not stated),12.6µM,?,.,.,.
CC[C@H](C)[C@@H]1NC(=O)[C@H](Cc2ccc(O)cc2)NC(=O)[C@@H](N)CSSC[C@@H](C(=O)N2CCC[C@H]2C(=O)N[C@@H](CC(C)C)C(=O)NCC(N)=O)NC(=O)[C@H](CC(N)=O)NC(=O)[C@H](CCC(N)=O)NC1=O,/,/,/,/,.[12 µM]
O=C(Nc1cccc(-c2cscn2)c1)C1CCN(Cc2ccc(CO)o2)CC1,50µM,.,/,.,?
O=C(COc1ccc(Cl)cc1)OCC(=O)N1CCCCCC1,.,.,.,35µM,.
O=c1c(O[C@@H]2O[C@H](CO)C(O)C2O)c(-c2ccc(O)c(O)c2)oc2cc(O)cc(O)c12 (some centres not stated),35µM,?,14µM,/,25µM
CCOC(=O)COc1ccc(/C=C(\C#N)c2nc3ccc(C)cc3[nH]2)cc1OC,?,79.4µM,/,11.2µM,?
COc1ccc(-c2cnc(C)o2)cc1S(=O)(=O)Nc1ccc(C)c(F)c1,?,?,/,?,.
Cc1ccc(NCc2cc3cc4c(cc3n(CC(=O)Nc3ccc(C)cc3)c2=O)OCCO4)cc1,?,.,/,.,.
COCO[C@H]([C@@H](C)C=C(Br)Br)[C@@H](C)COCc1ccc(OC)cc1,.,/,/,/,.
Cc1cc(C)c2c(NC(=O)c3ccccc3Cl)c(C(=O)NCc3ccc(Cl)cc3)sc2n1,.,/,/,22µM,.
COC(=O)CC1Sc2ccccc2NC1=O (configuration not stated),.,.,/,.,.
CCN(CC)S(=O)(=O)c1cccc(C(=O)N/N=C/c2ccccc2OCC(=O)O)c1,.,.,.,.,.
Cc1c(C)c2c(C)nn(-c3ccccc3)c2[nH]c1=O,.,.,.,.,.
O=C(NN=C1CCN(Cc2ccccc2)CC1)c1cc2ccccc2cc1O,79.4µM,?,.,.,?
COc1cc(/C=C2\C(=O)N(c3ccccc3)N=C2C)ccc1Oc1ccc([N+](=O)[O-])cc1[N+](=O)[O-],2µM,?,.,.,.
SMILES,POLI inh,Pol eta inh,L3MBTL1 inh,POLB inh,Pol kappa inh
C/C(=N\NC(=O)c1cc2ccccc2cc1O)c1ccc(C)o1,?,.,/,79µM,.
COc1ccc(N2CCN(C(=O)CS(=O)(=O)c3cccc4nsnc34)CC2)cc1,.,.,/,.,.
Cc1cc(=O)oc2cc(OCC(=O)N/N=C/c3cc([N+](=O)[O-])ccc3O)ccc12,?,?,.,31.6µM,.
CCCc1nn2c(=O)cc(COC(=O)c3cccc(NC(=O)c4cccs4)c3)nc2s1,?,.,/,3.5µM,.
CCOc1ccccc1NC(=O)CSc1ccc(-c2ccco2)nn1,56µM,?,/,?,.
C=CCn1c(SCC(=O)O)nnc1-c1ccc(C(C)(C)C)cc1,.,?,.,.,.
O=C(O)c1cc(N/N=C/C=C/c2ccccc2)ccc1Cl,.,.,.,?,.
COc1ccc(CNC(=O)C(Cc2ccccc2)NS(=O)(=O)c2ccc3c(c2)CCN3C(C)=O)cc1 (configuration not stated),?,.,/,25.1µM,.
Cc1ccccc1C(=O)N1CCN(c2ccc(NC(=O)c3ccc([N+](=O)[O-])o3)cc2)CC1,.,.,/,.,.
Cc1ccc2nc(-c3ccc(C)c(NC(=O)COc4ccc(Cl)cc4)c3)oc2c1,.,/,/,/,.
O=C(O)C(c1ccccc1)N1C(=O)/C(=C/c2cccs2)SC1=S (configuration not stated),?,.,.,.,.
CN1CCc2cccc3c2C1Cc1ccc(O)c(O)c1-3 (configuration not stated),14µM!,.,/,.,.
CCN(CC)C(=O)CC(c1ccc2c(c1)OCO2)c1c(OC)cc(OC)c2ccc(=O)oc12 (configuration not stated),89.1µM,35.5µM,/,50.1µM,79.4µM
CCCOc1ccc(Cl)cc1/C=C1/C(=O)ON=C1C,.,.,/,.,.
COc1ccc(CCNC(=O)c2ccc(N3CCCCS3(=O)=O)cc2)cc1OC,79.4µM,.,/,?,.
CCn1c(=N)c(C(=O)NCC2CCCO2)cc2c(=O)n3cc(C)ccc3nc21 (configuration not stated),.,.,/,.,.
C=CCN1CCCC1CNC(=O)c1cc(S(N)(=O)=O)cc(OC)c1OC (configuration not stated),/,/,/,/,.[19.4 µM]
CCc1ccccc1NC(=O)C1CCC(CNS(=O)(=O)c2ccc3c(c2)CC(C)N3C(C)=O)CC1 (configuration not stated),.,.,/,.,.
Cc1ccc(C)c(N(CC(=O)NCCSCc2ccco2)S(C)(=O)=O)c1,?,22µM,.,28µM,79µM
Cc1cccc(CN2CCN(CCCc3ccccc3)CC2)c1,/,/,.,.,/
O=C(NCc1ccco1)c1cc(-c2ccco2)on1,89.1µM,.,.,.,.
COC(=O)Cn1cc(/C=N/NC(=O)COc2cccc3cccnc23)c2ccccc21,.,.,.,?,.
S=c1[nH]nc(-c2ccc(Cl)cc2)n1/N=C/C=C/c1ccco1,.,?,28µM,25µM,.
O=C(COc1cccc([N+](=O)[O-])c1)N/N=C/c1ccco1,28.2µM,?,.,.,.
COc1cc(-c2noc(-c3ccc(NCc4cccnc4)c([N+](=O)[O-])c3)n2)cc(OC)c1OC,.,.,/,45µM,.
COc1ccc(N(CC(=O)Nc2cc(OC)cc(OC)c2)S(=O)(=O)c2c(C)noc2C)cc1,89.1µM,.,/,.,.
O=C1CCCC2=C1C(c1ccncc1)c1c(nc(SCc3ccccc3Cl)[nH]c1=O)N2 (configuration not stated),.,?,/,?,.
Cc1ccc(NCCC(=O)c2ccc(Cl)cc2)cc1C,100µM,.,.,.,.
CCOc1ccccc1CNC(=O)CCc1cn(Cc2ccc(Cl)cc2)c2ccccc12,.,.,/,.,.
